Experiment [1] in a line: NCI Yeast Anticancer Drug Screen. Data for the rad50 strain (AID 155).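 Also: 0% = growth of vehicle-only cultures of the same strain.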 The settings on record: S. cerevisiae rad50 strain growth inhibition; at 50.0 µM; stronger effect = higher value. In short, it runs like this:
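Compounds were tested on a yeast strain with an engineered DNA damage repair alteration; the reported value is growth inhibition normalised to vehicle treatment.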

Experiment [2] in a line: NCI Yeast Anticancer Drug Screen. Data for the mec2-1 strain (AID 157). The following applies: S. cerevisiae mec2-1 strain, at 50.0 µM, stronger effect = higher value. In short, it runs like this: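 Compounds were applied to mec2-1 yeast cells. Their growth was then compared with that of vehicle-treated cultures to give growth inhibition.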
The nature of experiment [3]: NCI Yeast Anticancer Drug Screen. Data for the sgs1 mgt1 strain (AID 161).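 Also: 0% = growth of cultures given vehicle only.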 The following applies: S. cerevisiae sgs1 mgt1 strain, at 50.0 µM, stronger effect = higher value. In short, it runs like this:
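This yeast growth screen uses a strain with defined DNA-repair lesions; compound-treated growth is compared with vehicle-treated growth.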

Experiment [4] can be described thus: NCI Yeast Anticancer Drug Screen. Data for the cln2 rad14 strain (AID 165).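 Also: 0% = growth equal to vehicle treated cultures.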 The settings on record: S. cerevisiae cln2 rad14 strain, at 50.0 µM, stronger effect = higher value. In short, it runs like this:
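Strain: cln2 rad14 yeast, altered in cell cycle control and DNA damage repair. Read-out: growth inhibition vs vehicle.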

The nature of experiment [5]: NCI Yeast Anticancer Drug Screen. Data for the bub3 strain (AID 167). The following applies: S. cerevisiae bub3 mutant strain, at 50.0 µM, stronger effect = higher value. In a few lines: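 Growth of a checkpoint-deficient yeast mutant is measured after compound exposure. Values represent inhibition relative to vehicle.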
Experiment [6] is described as follows: NCI Yeast Anticancer Drug Screen. Data for the mlh1 rad18 strain (AID 175). The following applies: S. cerevisiae mlh1 rad18 strain growth inhibition; at 50.0 µM; stronger effect = higher value. In short, it runs like this:
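A repair-deficient yeast strain is exposed to test compound, and growth is scored relative to vehicle-treated controls.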

Several values for one entry are separate records, joined by “and”; a condition that tells them apart may be missing. Equal entries are not always repeated. About 79,000 compounds went through this panel and 15% of them were active in at least one assay; those are over-represented in the sample as a whole. Some compounds were tested as several samples or in several runs, with calls that do not always agree. Activity calls are given as the source filed them. Rule as the data show it: active = growth inhibition above about 70%; inactive = the rest.

As to `O=S(=O)(O)c1cc(N=Nc2cc(S(=O)(=O)O)c3cccnc3c2O)ccc1/C=C/c1ccc(N=Nc2cc(S(=O)(=O)O)c3cccnc3c2O)cc1S(=O)(=O)O`, the growth inhibition in experiment [1] was -16.7% (inactive) and 18.6% (inactive); in experiment [2], -17.4% (inactive) and 7.65% (inactive); in experiment [3], -26.5% (inactive) and 7.4% (inactive); in experiment [4], -24.4% (inactive) and -55.5% (inactive); in experiment [5] it was -18.6% (inactive) and -62.5% (inactive); in experiment [6], -111% (inactive) and -27.9% (inactive).
In the case of `CC1(C)CC(=O)CC(=O)C1`, the growth inhibition in experiment [1] was 25.2% (inactive) and 10.2% (inactive); in experiment [2], 12.8% (inactive) and 3.15% (inactive); in experiment [3], -9.3% (inactive) and 4.6% (inactive); in experiment [4], 18.8% (inactive) and 0.85% (inactive); in experiment [5], 2.55% (inactive) and 6.75% (inactive); in experiment [6], 18.6% (inactive) and 6.8% (inactive).
For the compound `CC(CC(N)C(=O)O)C(=O)O` (stereo unspecified), the growth inhibition was -0.4% (inactive) and -5.1% (inactive) in experiment [1]; -4.75% (inactive) and -22.6% (inactive) in experiment [2]; -1.95% (inactive) and -49.1% (inactive) in experiment [3]; 0.25% (inactive) and -68.8% (inactive) in experiment [4]; 0.9% (inactive) and -26.1% (inactive) in experiment [5]; -1.85% (inactive) and -17.2% (inactive) in experiment [6].
With `Oc1ccc(-c2ccc(O)cc2)cc1`, the growth inhibition in experiment [1] is 36.2% (inactive) and -18.6% (inactive); in experiment [2], 2.45% (inactive) and -3.75% (inactive); in experiment [3], 7.4% (inactive) and -17.4% (inactive); in experiment [4] it was 19.9% (inactive) and -27.9% (inactive); in experiment [5], 11.9% (inactive) and 12.9% (inactive); in experiment [6], 13.8% (inactive) and 19.3% (inactive).
Regarding `O=Nc1ccc(NO)cc1`, the growth inhibition is 29.9% (inactive) and 34% (inactive) in experiment [1]; 32.7% (inactive) and 7.45% (inactive) in experiment [2]; 33.5% (inactive) and 20.3% (inactive) in experiment [3]; -25.2% (inactive) and 22.3% (inactive) in experiment [4]; 3.2% (inactive) and 47.5% (inactive) in experiment [5]; 3.35% (inactive) and 31.6% (inactive) in experiment [6].
On to `O=C(NS(=O)(=O)c1ccccc1)OCc1ccccc1`, for which the growth inhibition is 4.65% (inactive) and -18.1% (inactive) in experiment [1]; -11.8% (inactive) and -4.35% (inactive) in experiment [2]; -14.8% (inactive) and -15.3% (inactive) in experiment [3]; -22.2% (inactive) and -31.8% (inactive) in experiment [4]; 16.7% (inactive) and 24.8% (inactive) in experiment [5]; -6.1% (inactive) and 6.1% (inactive) in experiment [6].
As for `O=C1NC2OC(CO)C(O)C(O)C2O1` (stereo unspecified), the growth inhibition in experiment [1] is -44.6% (inactive) and -35.5% (inactive); in experiment [2], -7.65% (inactive) and -15.7% (inactive); in experiment [3], -51% (inactive) and -63% (inactive); in experiment [4], -24.5% (inactive) and -10.2% (inactive); in experiment [5], -61.6% (inactive) and -22.9% (inactive); in experiment [6], -64.4% (inactive) and -54.4% (inactive).
As to `COc1ccc(/C=C\c2cc(OC)c(OC)c(OC)c2)cc1OC(=O)C(N)CCC(=O)O` (stereo unspecified), the growth inhibition is -5.3% (inactive) and 8.35% (inactive) in experiment [1]; -18.3% (inactive) and -10.8% (inactive) in experiment [2]; -0.6% (inactive) and -3.85% (inactive) in experiment [3]; 21.9% (inactive) and 6.7% (inactive) in experiment [4]; -19.6% (inactive) and 34% (inactive) in experiment [5]; 79.2% (active) and 3.3% (inactive) in experiment [6].
In the case of `CCCCc1c(C#N)c(=O)n2c(N)c(C(=O)OCC)cnc2c1SC`, the growth inhibition in experiment [1] is -8.45% (inactive) and 11.1% (inactive); in experiment [2], -3.4% (inactive) and 14.9% (inactive); in experiment [3], 8.3% (inactive) and -12.1% (inactive); in experiment [4] it was -7.6% (inactive) and -34% (inactive); in experiment [5] it was 5.65% (inactive) and -7.9% (inactive); in experiment [6], 9.15% (inactive) and -5.05% (inactive).
`COC1OCC(OC(=O)c2ccccc2)C(OC(=O)c2ccccc2)C1OC(=O)c1ccccc1` (stereo unspecified): the growth inhibition in experiment [1] was 7.5% (inactive) and 19.6% (inactive); in experiment [2], 1.15% (inactive) and -3.25% (inactive); in experiment [3], 15.7% (inactive) and -3.7% (inactive); in experiment [4] it was 19.5% (inactive) and -0.3% (inactive); in experiment [5], -1.55% (inactive) and -3.65% (inactive); in experiment [6] it was 6.15% (inactive) and -8.55% (inactive).
As for `COC(=O)C1=COC(C)C2CN3CCc4c([nH]c5cc(OC)c(OC)cc45)C3CC12` (stereo unspecified), the growth inhibition in experiment [1] was 14.2% (inactive) and 5.35% (inactive) and -4.65% (inactive); in experiment [2], -5.4% (inactive) and -5.6% (inactive) and -9.7% (inactive); in experiment [3], 5.6% (inactive) and 12.8% (inactive) and -5.45% (inactive); in experiment [4], 6.1% (inactive) and 14.9% (inactive) and 10.6% (inactive); in experiment [5], 26.4% (inactive) and 18.1% (inactive) and -20.4% (inactive); in experiment [6], 25.6% (inactive) and -54.1% (inactive) and -63.4% (inactive).
In the case of `CCOC(=O)C(c1ccccc1)c1cccc(C(C(=O)OCC)c2ccccc2)n1` (stereo unspecified), the growth inhibition was 3.1% (inactive) and 8.55% (inactive) in experiment [1]; 0.2% (inactive) and 0.1% (inactive) in experiment [2]; -16.9% (inactive) and -33.5% (inactive) in experiment [3]; -3.05% (inactive) and -41.7% (inactive) in experiment [4]; 1.8% (inactive) and -3.6% (inactive) in experiment [5]; 17.6% (inactive) and -13.7% (inactive) in experiment [6].
Turning to `COc1ccccc1/C=C/C(=O)O`, the growth inhibition in experiment [1] is 30.8% (inactive) and 25.7% (inactive); in experiment [2] it was -7.85% (inactive) and 14.2% (inactive); in experiment [3], -5.2% (inactive) and -7.85% (inactive); in experiment [4], -7.8% (inactive) and -13.9% (inactive); in experiment [5] it was 3.95% (inactive) and 10.9% (inactive); in experiment [6], -22.4% (inactive) and 6.65% (inactive).
As for `CSCCC(NC(=O)COc1ccc(Cl)cc1Cl)C(=O)O` (stereo unspecified), the growth inhibition in experiment [1] is -21.3% (inactive) and 16.8% (inactive); in experiment [2], -35.6% (inactive) and 60% (inactive); in experiment [3], -44.5% (inactive) and 34.2% (inactive); in experiment [4] it was 6.2% (inactive) and 7.2% (inactive); in experiment [5], -23.4% (inactive) and 30.6% (inactive); in experiment [6], -33.3% (inactive) and 52.7% (inactive).
As to `NC(N)=NC(N)=Nc1ccc(S(N)(=O)=O)cc1`, the growth inhibition was 21.6% (inactive) and 10.5% (inactive) in experiment [1]; 14.7% (inactive) and 4.3% (inactive) in experiment [2]; 13.4% (inactive) and 14.7% (inactive) in experiment [3]; -13.8% (inactive) and -48.6% (inactive) in experiment [4]; 34.2% (inactive) and -9.8% (inactive) in experiment [5]; 34.2% (inactive) and 18.5% (inactive) in experiment [6].
As for `Cc1ccc(C(O)(C(F)(F)F)C(O)(c2ccc(C)cc2)C(F)(F)F)cc1` (stereo unspecified), the growth inhibition in experiment [1] was 36.8% (inactive) and 99.2% (active); in experiment [2] it was 1.9% (inactive) and 99.5% (active); in experiment [3] it was -12.8% (inactive) and 99.3% (active); in experiment [4], -10.2% (inactive) and 99.4% (active); in experiment [5] it was -8.85% (inactive) and 99.3% (active); in experiment [6], -5.75% (inactive) and 99% (active).
In the case of `O=C(O)C(Cc1ccccc1)Cc1ccccc1`, the growth inhibition in experiment [1] is -11.6% (inactive) and 20.8% (inactive); in experiment [2], 4.6% (inactive) and 3.1% (inactive); in experiment [3], -14.4% (inactive) and 9.8% (inactive); in experiment [4], -40.1% (inactive) and 29.2% (inactive); in experiment [5], -22.9% (inactive) and 43.5% (inactive); in experiment [6], 3.75% (inactive) and 35.2% (inactive).
On to `O=C(O)CSc1nc2ccccc2s1`, for which the growth inhibition in experiment [1] is -8.8% (inactive) and -6.9% (inactive); in experiment [2], 1.7% (inactive) and -9.8% (inactive); in experiment [3], -0.85% (inactive) and -11.6% (inactive); in experiment [4], -28.8% (inactive) and -12% (inactive); in experiment [5], 9.45% (inactive) and -33.6% (inactive); in experiment [6] it was -12.7% (inactive) and -48% (inactive).
As for `O=C(Nc1ccccc1)C1CCCCC1CO` (stereo unspecified), the growth inhibition in experiment [1] was 18.9% (inactive) and 7.15% (inactive); in experiment [2], 5.95% (inactive) and 17.4% (inactive); in experiment [3], 9.95% (inactive) and 22.1% (inactive); in experiment [4] it was 7% (inactive) and 7.1% (inactive); in experiment [5], 2.65% (inactive) and -6.15% (inactive); in experiment [6], 5.95% (inactive) and 31.8% (inactive).
Consider `CCOC(=O)C(=O)Cc1cnc2ccccc2n1`, for which the growth inhibition in experiment [1] was 1.95% (inactive) and 3.05% (inactive); in experiment [2], 7.55% (inactive) and -4.8% (inactive); in experiment [3], -18.8% (inactive) and -8.3% (inactive); in experiment [4], 3.6% (inactive) and 10.7% (inactive); in experiment [5], -1.2% (inactive) and 7.2% (inactive); in experiment [6] it was 16.2% (inactive) and -5.05% (inactive).
As for `CCSC(SCC)C(OC(C)=O)C(OC(C)=O)C(COC(C)=O)OC(C)=O` (stereo unspecified), the growth inhibition in experiment [1] is -2.1% (inactive) and -16.1% (inactive); in experiment [2] it was -2.3% (inactive) and -2.8% (inactive); in experiment [3] it was 8.1% (inactive) and 4.4% (inactive); in experiment [4] it was -40% (inactive) and -18.2% (inactive); in experiment [5] it was -7.25% (inactive) and -3.55% (inactive); in experiment [6] it was 16.6% (inactive) and 10.9% (inactive).
